Measured values taken from ChEMBL document CHEMBL4296183, “CO-ADD screening of NIH NCI Natural Product Set III” (2020).
For some assays here: Potency and affinity values are given separately.

Legend:
Staphylococcus aureus = experiment: Antibacterial activity against Staphylococcus aureus MRSA ATCC 43300 (CO-ADD:GP_020); MIC in CAMBH media using NBS plates, by Resazurin F(560/590); type: functional; conditions: Concentration 20 uM, ASSAY_TEST Inhibition of Bacterial Growth, detection method Resazurin, Fluorescence (ex560/em590), MEDIA CAMHB, plate type 384well, CORNING #3640, time 18 hr
Acinetobacter baumannii = experiment: Antibacterial activity against Acinetobacter baumannii ATCC 19606 (CO-ADD:GN_034); MIC in CAMBH media using NBS plates, by Resazurin F(560/590); type: functional; conditions: Concentration 20 uM, ASSAY_TEST Inhibition of Bacterial Growth, detection method Resazurin, Fluorescence (ex560/em590), MEDIA CAMHB, plate type 384well, CORNING #3640, time 18 hr
Escherichia coli = experiment: Antibacterial activity against Escherichia coli ATCC 25922 (CO-ADD:GN_001); MIC in CAMBH media using NBS plates, by Resazurin F(560/590); type: functional; conditions: Concentration 20 uM, ASSAY_TEST Inhibition of Bacterial Growth, detection method Resazurin, Fluorescence (ex560/em590), MEDIA CAMHB, plate type 384well, CORNING #3640, time 18 hr
Klebsiella pneumoniae = conditions: Concentration 20 uM; ASSAY_TEST Inhibition of Bacterial Growth; detection method Absorption (OD600); MEDIA CAMHB; plate type 384well; NBS; CORNING #3640; time 18 hr
Candida albicans = conditions: 20 µM
Cryptococcus neoformans = conditions: Concentration 20 uM; ASSAY_TEST Inhibition of Fungal Growth; detection method Resazurin; Absorption (OD600-OD570); plate type 384well; NBS; CORNING #3640

Row | Structure (SMILES) | Inhibition (Staphylococcus aureus) [%] | Inhibition (Acinetobacter baumannii) [%] | Inhibition (Escherichia coli) [%] | Inhibition (Klebsiella pneumoniae) [%] | Inhibition (Candida albicans) [%] | Inhibition (Cryptococcus neoformans) [%]
1 | COC1/C=C\C=C(/C)C(=O)NC2=CC(=O)C(N)=C(CC(C)CC(OC)C(O)C(C)/C=C(\C)C1OC(N)=O)C2=O (centres undefined) | 2.59 | -32.33 | -4.57 | 4.53 | -0.48 | -11.91
2 | COc1cc(/C=C/C(=O)CC(=O)/C=C/c2ccc(O)c(OC)c2)ccc1O [CURCUMIN] | 13.57 | -16.03 | 0.88 | 14.8 | -4.9 | -10.45
3 | CN1CCc2cc3c(cc2C(=O)Cc2ccc4c(c2C1)OCO4)OCO3.Cl [PROTOPINE HYDROCHLORIDE] | 14.82 | -4.7 | 3 | 4.34 | -1.7 | -6.39
4 | COc1ccc2c(c1)O[C@H]1c3ccc(O)cc3OC[C@@H]21 | 7.33 | -10.59 | 8.35 | -2.42 | 12.9 | -18.12
5 | CC(=O)Oc1ccc2ccc(=O)oc2c1OC(C)=O | 18.68 | -10.5 | 2.34 | 9 | -1.13 | -4.56
6 | CCCCCc1cc(O)cc2c1Oc1cc(O)cc(C(=O)CCCC)c1C(=O)O2 | 23.6 | -18.85 | 9.72 | -6.31 | 2.52 | -14.32
7 | CCCCCCCCCCCCCCCCCCOCC(O)CO (centres undefined) [BATILOL] | 16.14 | -8.86 | 0.06 | 2.79 | -1.81 | 0.87
8 | COC(=O)[C@]1(C)CCC[C@]2(C)C3=CC(=O)[C@@]4(C(C)C)O[C@H]4[C@]3(O)CC[C@@H]12 | 16.23 | -9.2 | 10.18 | -2.04 | 3.2 | -11.73
9 | COc1cc2c(c(OC)c1OC)-c1ccc(OC)c(=O)cc1[C@@H](NC(C)=O)CC2 [COLCHICINE] | -2.4 | -6.56 | 3.55 | 3.13 | -0.28 | -9.86
10 | CCC1NC(=O)C(NC(=O)c2ncccc2O)C(C)OC(=O)C(c2ccccc2)NC(=O)C2CC(=O)CCN2C(=O)C(Cc2ccccc2)N(C)C(=O)C2CCCN2C1=O (centres undefined) | 3.19 | -3.49 | 1.18 | 4.35 | -3.25 | -7.49
11 | COC(=O)C1C(O)CCC2CN3CCc4c([nH]c5ccccc45)C3CC21 (centres undefined) | 7.76 | -5.08 | 5.27 | 13.74 | 1.54 | -9.85
12 | COc1c2c(cc3c1[C@@H]1Oc4c(ccc(O)c4CC=C(C)C)[C@@H]1CO3)OC(C)(C)C=C2 | -1.33 | -12.04 | 1.21 | -0.46 | 5.57 | -11.6
13 | CC(=O)C1CCCC(=O)/C=C/C(=O)O1 (centres undefined) | -2.82 | -9.57 | -0.06 | -0.08 | 6.81 | -5.33
14 | C=C1C(=O)OC2CC(C)C3(O)CCC(=O)C3(C)CC12 (centres undefined) | 18.37 | -10.29 | 9.08 | 2.56 | 2.8 | -16.95
15 | CC(=O)O.COc1ccc2c(=O)oc3c(OC)cc(CCN(C)C)c4c(=O)oc1c2c34 | 18.21 | -7.25 | 6.5 | 15.37 | -2.47 | -6.47
16 | CCC1OC(=O)C(C)C(OC2CC(C)(O)C(O)C(C)O2)C(C)C(O)C(C)(O)CC(C)C(=O)C(C)C(O)C1C (centres undefined) | -9.59 | -2.14 | 7.74 | 3.36 | 1.65 | -12.63
17 | CC(C)CC1NC(=O)C(C(C)C)NC(=O)CC(C)COC(=O)C(CC(C)C)N(C)C(=O)C(C(C)C)NC(=O)C(C(C)C)OC1=O (centres undefined) | -2.11 | 3.02 | 6.85 | 6.52 | -1.26 | -9.65
18 | C=C1C(=O)OC2CC1C(O)C/C(C)=C/CC/C(C)=C/C(O)CC2C (centres undefined) | 8.79 | -8.51 | 8 | 4.77 | 2.83 | -14.61
19 | CC(C)c1ccc2c(c1)CC[C@H]1[C@](C)(C(=O)O)CCC[C@]21C [DEHYDROABIETIC ACID] | 11.51 | -10.79 | 7.61 | -3.77 | 14 | -14.06
20 | O=c1oc2c(O)c(O)cc3c(=O)oc4c(O)c(O)cc1c4c23 [ELLAGIC ACID] | -17.94 | -6.11 | 7.74 | 25.12 | 8.04 | -7.36
21 | C[C@@H]1C(=O)C[C@H]2C(C)(C)CCC[C@]2(C)[C@@]1(O)CCc1ccoc1 | -11.22 | -8.38 | 1.88 | -12.83 | 5.12 | -4.02
22 | COc1c2occc2cc2ccc(=O)oc12 [METHOXSALEN] | 3.08 | -6.09 | 2.12 | 4.76 | -3.39 | -9.6
23 | O=c1oc2cc(O)ccc2c2oc3cc(O)ccc3c12 [COUMESTROL] | 0.36 | -8.94 | 2.17 | -3.39 | 2.68 | 17.46
24 | COC(=O)C1C2CC3c4[nH]c5cc(OC)ccc5c4CCN3CC2CC(OC(=O)CCc2cc(OC)c(OC)c(OC)c2)C1OC (centres undefined) | 8.41 | -10.91 | 1.29 | -7.51 | -0.42 | -8.83
25 | CC(C)=CC(=O)OC1C2C(C)C(=O)OC2C(O)C(C)C2C=CC(=O)C21C (centres undefined) | 8.65 | -2.16 | -1.23 | 13.7 | 0.18 | -5.72

Row | Structure (SMILES) | Inhibition (Staphylococcus aureus) [%] | Inhibition (Acinetobacter baumannii) [%] | Inhibition (Escherichia coli) [%] | Inhibition (Klebsiella pneumoniae) [%] | Inhibition (Candida albicans) [%] | Inhibition (Cryptococcus neoformans) [%]
26 | CC1CC(O)C2C3(C)CCCC2(COC3=O)C12CCC1(CCOC1=O)O2 (centres undefined) | 0.12 | -5.16 | 2.41 | 8.95 | -0.89 | -8.53
27 | COc1ccc(C2CC(=O)c3c(O)cc(OC4OC(CO)C(O)C(O)C4OC4OC(C)C(O)C(O)C4O)cc3O2)cc1O (centres undefined) | 15.96 | -4.03 | 5.81 | 1.79 | -1.53 | -13
28 | CCCCCCCCCCCCCCCC(=O)O[C@@H]1[C@@H](C)[C@@]2(O)[C@@H](C=C(CO)C[C@]3(O)C(=O)C(C)=C[C@@H]23)[C@H]2[C@]1(OC(C)=O)[C@]2(C)CO | 18.67 | -9.19 | 2.92 | 11.05 | -4.72 | -11.83
29 | COc1ccc2c(c1OC)C(=O)O[C@@H]2[C@H]1c2c(cc3c(c2OC)OCO3)CCN1C [NOSCAPINE] | 1.91 | -5.12 | 1.19 | -0.26 | -0.41 | -6.69
30 | C/C=C/c1cc2c(c(=O)o1)C(=O)[C@@H](O)[C@H](C)O2 | -0.66 | -9.6 | 14.21 | -6.98 | 1.1 | -12.06
31 | C=C1C(=O)OC2CC3(C)CCCC(C)C3=CC12 (centres undefined) | 9.16 | -5.59 | -1.07 | 10.15 | 0.7 | -3.97
32 | COc1cc([C@@H]2c3cc4c(cc3[C@@H](OC3OC5CO[C@@H](c6cccs6)OC5C(O)C3O)[C@H]3COC(=O)[C@H]23)OCO4)cc(OC)c1O (some centres undefined) | 7.05 | -1.54 | 1.68 | -0.01 | 0.54 | -9.1
33 | CCCCCC[C@H]([C@H](C)O)n1cnc2c(N)ncnc21.Cl | 18.32 | -17.98 | 7.31 | -3.55 | -0.37 | -9.44
34 | CC(=O)CCCCn1c(=O)c2c(ncn2C)n(C)c1=O [PENTOXIFYLLINE] | 0.21 | 0.79 | 9.18 | -2.03 | 4.24 | -13.02
35 | CC1(C)CCCC2(C)C3=C(CCC12)C(=O)OC3 (centres undefined) | 10.53 | -0.35 | 1.76 | 7.04 | 0.95 | -15.17
36 | COc1c(O)cc2oc3cc(O)c(CC=C(C)C)c(O)c3c(=O)c2c1CC=C(C)C [MANGOSTIN] | -10.76 | -19.44 | -3.06 | -4.57 | -6.96 | -8.44
37 | CC1=C2[C@H]3OC(=O)[C@@H](C)[C@@H]3CC[C@@]2(C)C=C/C1=N\O | 19.54 | -5.16 | 3.05 | 6.63 | -0.24 | -9.56
38 | COc1cc(C)c2c(c1C=O)Oc1c(c(C)c(O)c3c1C(O)OC3=O)OC2=O (centres undefined) [STICTIC ACID] | 1.81 | -4.46 | 10.36 | -0.81 | -4.28 | -12.08
39 | O=C(O)CCCCCCC[C@@H](O)[C@@H](O)CCCCCCO | 20.06 | -9.87 | 9.65 | 0.28 | 1.24 | -6.7
40 | COc1c2occc2c(OC)c2c(=O)cc(C)oc12 [KHELLIN] | 20.27 | -0.82 | 5.11 | 15.74 | -0.57 | -6.58
41 | COC(=O)[C@@H]1[C@H]2C[C@@H]3c4[nH]c5ccccc5c4CCN3C[C@@H]2CC[C@@H]1O | 20.93 | -4.53 | 11.73 | -5.72 | -3.73 | -8.25
42 | C=C1C(=O)O[C@@H]2[C@H]3O[C@]3(C)CC/C=C(\C)CC[C@@H]12 | -12.66 | 3.45 | 5.09 | 3.51 |  | -8.82
43 | COC(=O)NC1C(C)OC(OC2C/C=C(/C)C3C=CC4C(OC5CC(OC6CCC(OC7CC(O)C(OC8CCC(O)C(C)O8)C(C)O7)C(C)O6)C(OC(C)=O)C(C)O5)C(C)CC(C)C4C3(C)/C(O)=C3/C(=O)OC4(CC(C=O)=CC(O)C4/C=C\2C)C3=O)CC1(C)[N+](=O)[O-] (centres undefined) | -21.61 | -13.61 | 6.38 | 4.04 | 4.81 | -14.96
44 | CC(C)=CCc1c2c(c3occ(-c4ccc(O)c(O)c4)c(=O)c3c1O)C=CC(C)(C)O2 [POMIFERIN] | 6.8 | 23.27 | 0.91 | 26.31 | -6.81 | -8.85
45 | CC1(C)CC23C4COC(=O)C2CCC1C3CC4=O (centres undefined) | 5.56 | -5.6 | -0.76 | -5.19 | 0.59 | -8.62
46 | CC1(C)C(=O)N2c3ccccc3C3(CC(N4C(=O)c5ccccc5C4=O)C(=O)O3)C2N1C(=O)OCc1ccccc1 (centres undefined) | -7.98 | -16.59 | 1.59 | -2.04 | 1.22 | -12.3
47 | COc1cc2c3c(c4ccc(OC)c(OC)c4c2cc1OC)CN1CCC[C@@H]1C3 [TYLOCREBRINE] | 23.41 | -4.59 | 1.54 | 13.12 | -1.43 | -6.05
48 | CC[C@]1(O)C[C@H]2CN(CCc3c([nH]c4ccccc34)[C@@](C(=O)OC)(c3cc4c(cc3OC)N(C=O)[C@H]3[C@@](O)(C(=O)OC)[C@H](OC(C)=O)[C@]5(CC)C=CCN6CC[C@]43[C@@H]65)C2)C1.O=S(=O)(O)O [VINCRISTINE SULFATE] | -14.43 | -6.71 | 2.79 | 1.69 | -0.39 | -1.83
49 | O=C1c2cc(O)c(O)cc2O[C@H](c2ccc(O)c(O)c2)[C@H]1O | 16.46 | -11.64 | 7.15 | 6.5 | -0.56 | -13.12
50 | Cc1cc2nc3[nH]c(=O)[nH]c(=O)c3nc2cc1C [LUMICHROME] | 0.69 | -0.84 | 3.58 | 12.48 | 0.84 | -5.45
